Laboratory results taken from PubChem BioAssay (NCI).
About 79,000 compounds went through this panel and 15% of them were active in at least one assay; those are over-represented in the sample as a whole. Unmarked numbers belong to inactive results. Activity calls are given as the source filed them. No stated cut-off is given here; in the data, active means growth inhibition above about 70%; inactive means the rest.

Assay: NCI Yeast Anticancer Drug Screen. Data for the mec2-1 strain (AID 157)
Settings: S. cerevisiae mec2-1 strain, at 50.0 µM (retest, dose inferred, filed as 5.0), active compounds read high
Outline: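 Yeast mec2-1 mutant treated with compound. Readout: growth inhibition vs vehicle controls.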
In the case of `Clc1cc2n[nH]nc2c(Cl)c1Cl`, the growth inhibition is reported as 84% (active).
With `NSc1ccc(N)s1` the growth inhibition was 12%.
In the case of `O=C1C2=C(CCCC2)C(=O)C(Cl)C1Cl` (configuration not stated), the growth inhibition is reported as 99% (active).
In the case of `O=C(COc1ccc2ccccc2c1)NC1c2ccccc2Oc2ccccc21`, the growth inhibition is reported as 97% (active).
For `COc1ccc(-c2cc(-c3ccco3)c(C#N)c(=S)n2C2OC(CO)C(O)C(O)C2O)cc1` (configuration not stated), the growth inhibition was -12%.
Compound `Clc1cccc(Cl)c1C(Nc1nncs1)Nc1nncs1` has a growth inhibition of 51%.
Work on `COC([C@@H](OC(=O)c1ccccc1)[C@H](OC(=O)c1ccccc1)C(O)COC(=O)c1ccccc1)n1cc(C)c(=O)[nH]c1=O` (some centres not stated) yielded a growth inhibition of 18%.
In the case of `C1=C(c2c(-c3ccccc3)[nH]c3ccccc23)Cc2ccccc21`, the growth inhibition is reported as 95% (active).
With `CC12C(=O)OC(=O)C1C1c3ccccc3C2c2ccccc21` (configuration not stated) the growth inhibition was 99% (active).
Work on `O=C(N/C(=C\c1ccc(/C=C(\NC(=O)c2ccccc2)c2nc3ccccc3s2)cc1)c1nc2ccccc2s1)c1ccccc1` yielded a growth inhibition of 32%.
With `COS(=O)c1cc(Cl)cc(Cl)c1OC(=O)CSSCC(=O)Oc1c(Cl)cc(Cl)cc1S(=O)OC` (configuration not stated) the growth inhibition was 99% (active).
With `COc1cc2c3c(c4ccc(OC)c(OC)c4c2cc1OC)CN1CCC[C@@H]1C3` the growth inhibition was 99% (active).
With `N#CSC#CCCC#CSC#N` the growth inhibition was 55%.
With `Nc1nc(-c2ccc(Cl)cc2)c(N=Nc2ccc(Br)cc2)s1` the growth inhibition was 96% (active).
With `CC(=O)C(C(C)=O)C1C=CC=CC=C1` the growth inhibition was 87% (active).
Compound `CCCCN(C(=O)c1ccccc1)C1CCC(=O)c2[nH]c3ccccc3c21` (configuration not stated) has a growth inhibition of -28%.
For `S=C(Nc1ccc(Cl)c(Cl)c1)N1c2ccccc2-n2cccc2C1c1cccnc1` (configuration not stated), the growth inhibition was 99% (active).
